Laboratory results: the supplement of paper PMC6555819

Assays:
Assay in all cases: PBM binding z-score (relative to random genomic background probes); higher = stronger binding; sequences stand for … in GC…GCGATTGACAGCGTAGAATGAAGG
[1] = tested on: PPARg:RXRa DBDmut IVT, anti-RXR (DBD mutation: RXRa K156A/R161A, NR concentration 270 nM, RXRa partner concentration 90 nM)
Method in brief: (§1)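 Each nuclear receptor dimer, without ligand, was incubated for 1 h on custom Agilent 4×180K protein-binding microarrays. Binding was detected with antibodies against each partner (one per run), and scanned fluorescence was regression-normalized. The binding z-scores are referenced to random human genomic background probes.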

[2] = tested on: PPARg:RXRa IVT, anti-PPARg (NR concentration 270 nM, RXRa partner concentration 90 nM)
Method in brief: as §1

[3] = tested on: PPARg DBDmut:RXRa IVT, anti-PPARg (DBD mutation: PPARg1 K132A/R137A, NR concentration 270 nM, RXRa partner concentration 90 nM)
Method in brief: as §1

[4] = tested on: PPARg DBDmut IVT, anti-PPARg (DBD mutation: PPARg1 K132A/R137A, NR concentration 270 nM)
Method in brief: as §1

[5] = tested on: PPARg homodimer (NR concentration 180 nM)
Method in brief: as §1

[6] = tested on: PXR:RXRa (NR concentration 270 nM, RXRa partner concentration 90 nM)
Method in brief: as §1

[7] = tested on: PXR homodimer (NR concentration 270 nM)
Method in brief: as §1

[8] = tested on: RARa:RXR (NR concentration 270 nM, RXRa partner concentration 90 nM)
Method in brief: as §1

[9] = tested on: RARa homodimer (NR concentration 270 nM)
Method in brief: as §1

[10] = tested on: RARb:RXRa (NR concentration 270 nM, RXRa partner concentration 90 nM)
Method in brief: as §1

[11] = tested on: RARb homodimer (NR concentration 270 nM)
Method in brief: as §1

[12] = tested on: RARg:RXRa (NR concentration 270 nM, RXRa partner concentration 90 nM)
Method in brief: as §1

[13] = tested on: RARg homodimer (NR concentration 270 nM)
Method in brief: as §1

[14] = tested on: RXRa DBDmut IVT, anti-RXR (DBD mutation: RXRa K156A/R161A, NR concentration 90 nM)
Method in brief: as §1

[15] = tested on: RXRa homodimer (NR concentration 180 nM)
Method in brief: as §1

[16] = tested on: THRa:RXRa (NR concentration 90 nM, RXRa partner concentration 90 nM)
Method in brief: as §1

[17] = tested on: THRa homodimer (NR concentration 90 nM)
Method in brief: as §1

[18] = tested on: VDR homodimer (NR concentration 270 nM)
Method in brief: as §1

Sequence | PBM binding z-score [1] | PBM binding z-score [2] | PBM binding z-score [3] | PBM binding z-score [4] | PBM binding z-score [5] | PBM binding z-score [6] | PBM binding z-score [7] | PBM binding z-score [8] | PBM binding z-score [9] | PBM binding z-score [10] | PBM binding z-score [11] | PBM binding z-score [12] | PBM binding z-score [13] | PBM binding z-score [14] | PBM binding z-score [15] | PBM binding z-score [16] | PBM binding z-score [17] | PBM binding z-score [18]
GGAACGAAGGCAAGTTGATAGCAGAGTTTGATGG | -0.11 | -0.659 | 0.0164 | -0.632 | -0.995 | -0.665 | -0.247 | -0.931 | -0.746 | -0.503 | -0.711 | -0.376 | -0.138 | 0.098 | -0.667 | -0.824 | -1.3 | -0.0459
CGTCAAAATTCAAGGTAACGTAACAGAAAGCAGC | 0.000306 | 0.704 | 0.815 | 0.761 | 0.474 | -0.0296 | 0.268 | 0.363 | 0.932 | 0.208 | 0.985 | 0.175 | 0.447 | -0.0025 | 0.308 | 1.64 | 1.15 | 0.24
GCAGACAGGTGAAACGCTGGTAACTCAGGGTGGC | 0.871 | 0.415 | -0.505 | -0.62 | -1.22 | -0.38 | -0.927 | 0.0217 | -0.662 | 0.668 | -0.219 | 0.167 | -0.138 | -0.318 | 0.612 | 0.209 | -0.645 | -0.838
TAGCCTAGGGCATTGGGCCAGTATAGTACGCATC | 0.771 | 1.87 | -0.149 | -0.898 | -1.01 | -0.62 | -0.779 | -0.444 | -1.17 | 1.08 | 0.542 | 0.434 | 1.21 | -0.706 | 0.0585 | -0.328 | -0.611 | -0.306
ACTCGGAGGACAAAGCTCAGAGCTACGCCAGTGA | -0.219 | -0.357 | -0.787 | -1.32 | -1.15 | -0.902 | -0.759 | -1.14 | -0.639 | 0.77 | -0.345 | 0.103 | 0.826 | 0.394 | -0.292 | 0.233 | -0.675 | -0.243
CCTCGGAGGACAGAAGGTCAGCGCTGTCCGCTTT | -0.144 | 0.0652 | -1.29 | -1.5 | 1.24 | 1.96 | -0.497 | 2.76 | 0.504 | 3.68 | 4.09 | 4.02 | 3.84 | 0.468 | 2.54 | 2.57 | -0.027 | 0.0447
AGAACGAGGGCAATGAGTTGATCGCACGGGTGGC | 2.79 | 2.63 | 0.67 | 0.015 | -0.315 | 1.75 | 5.1 | 0.134 | -0.671 | 2 | 0.965 | 0.967 | 1.42 | 2.25 | 0.774 | 1.14 | -0.233 | 3.08
ATCTCTAGGTAAGACTCAGTTCATTGAAGAACGC | 2.32 | 1.16 | 1.33 | 1.23 | 1.13 | 2.6 | 4.35 | 1.04 | 1.62 | 0.694 | 0.892 | 0.375 | 0.586 | 1.31 | 0.538 | 1.58 | 0.923 | 3.67
GCATATAGGTAATACATGGTGAAAGTCCGATTGT | 3.87 | 2.35 | 0.904 | 0.833 | 0.511 | 0.00943 | 0.145 | 0.174 | 0.397 | -0.202 | -0.181 | 0.00391 | 0.437 | 0.319 | 0.441 | 0.327 | -0.218 | 0.32
ACAGGCAGGTGAGTGAAGGTAACTCAGCTGGACG | 0.549 | 0.264 | -0.867 | -0.655 | -0.302 | -0.384 | -0.354 | -0.019 | -0.662 | 0.283 | 0.0493 | -0.184 | 0.135 | -0.851 | 0.135 | 1.31 | -0.451 | -0.884
CGTCCAAGGTCAGAGTGGTCAGTGAATGCCGAGT | 2.5 | 2.37 | -0.175 | -0.939 | 2.59 | 2.78 | 1.03 | 3.16 | 0.908 | 4.8 | 3.83 | 4.78 | 5.48 | 2.94 | 3.42 | 3.59 | 1.9 | 2.23
AGAACGAGGGCACGCTGAGTTGATTGCAGAGTAG | 4.08 | 3.53 | 0.256 | 0.126 | 0.222 | 1.56 | -0.0942 | 0.717 | -0.751 | 2.36 | 1.13 | 1.93 | 2.38 | 1.87 | 1.27 | 1.86 | -0.121 | 2.17
ACTCAAAGTTCATCTAGGTAACGTAAGATATGCT | 1.43 | 2.81 | 2.23 | 2.06 | 3.4 | 5.34 | 7.92 | 4.08 | 2.11 | 5.33 | 4.25 | 5.51 | 6.3 | 4.87 | 4.62 | 3.37 | 0.619 | 5.89
TCTAGTTGGTCCAAGGTCACACACTCGAAATGCG | 2.28 | 3.07 | 1.36 | 0.797 | 3.08 | 4.21 | 1.63 | 4.31 | 1.96 | 3.53 | 4.11 | 4.07 | 3.8 | 2.01 | 4.39 | 4.31 | 4.14 | 3.22
AATACAGGGTCACTAGACCAGAGTAGGTACGAAT | 2.98 | 4.48 | 1.64 | 0.757 | 1.41 | 3.05 | 0.6 | 4.02 | 0.657 | 4.12 | 2.96 | 4.98 | 4.81 | 2.68 | 5.91 | 3.24 | 1.08 | 2.54
CCTACTGGGCCAAAAAGGTCATAGATGCCGATAA | 3.18 | 4.3 | 0.551 | -0.44 | 3.27 | 4.51 | 1.73 | 5.33 | 1.49 | 3.98 | 4.35 | 4.63 | 4.54 | 0.263 | 5.22 | 3.08 | 0.589 | 2
